# Measured values from PubChem BioAssay (EPA / NIEHS).
# Records with an inconclusive call do not appear. The source holds several records for some structures; these can differ, active in one and inactive in another. Calls of active or inactive are those of the source. Rule for the calls: active = hit-call score of the fitted dose curve at least 0.9, where 1 is the maximum; inconclusive = response in the unintended direction; inactive = score below 0.9.
# Target: human Thyroid Receptor Alpha (TRa), THRA (gene 7067) (UniProt P10827)
# Test: NVS_NR_hTRa_Antagonist: NovaScreen (NVS) Nuclear Receptor Binding Assay for human Thyroid Receptor Alpha Antagonism (TRa) (AID 2283362)
# Method in brief: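 Cell-free binding assay on extracted receptor protein, read 1 h after chemical dosing by AlphaLISA chemiluminescence; loss of signal relative to DMSO baseline marks antagonism. Primary screen ran in duplicate at 25 uM, with concentration series for actives.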
# Sequence of human Thyroid Receptor Alpha (TRa), THRA (gene 7067) (P10827 whole entry, looked up): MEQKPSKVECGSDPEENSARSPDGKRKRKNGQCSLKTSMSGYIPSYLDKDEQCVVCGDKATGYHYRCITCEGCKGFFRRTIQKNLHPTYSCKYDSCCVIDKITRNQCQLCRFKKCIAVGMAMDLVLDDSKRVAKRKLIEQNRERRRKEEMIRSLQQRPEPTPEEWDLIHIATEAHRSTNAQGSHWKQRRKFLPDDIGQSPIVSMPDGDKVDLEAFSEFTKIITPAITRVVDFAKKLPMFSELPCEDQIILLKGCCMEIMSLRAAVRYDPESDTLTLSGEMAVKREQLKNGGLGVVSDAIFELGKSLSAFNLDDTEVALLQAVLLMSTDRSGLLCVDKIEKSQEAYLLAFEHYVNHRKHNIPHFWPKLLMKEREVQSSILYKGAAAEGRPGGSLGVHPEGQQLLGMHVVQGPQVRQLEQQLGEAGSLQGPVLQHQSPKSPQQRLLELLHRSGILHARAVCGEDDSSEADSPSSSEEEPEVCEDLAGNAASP
SMILES,outcome,AC50
CCCCCCCCCc1ccc(O)cc1,inactive,–
Oc1ccc(Cl)cc1Cl,inactive,–
COc1ccc(O)c(C(C)(C)C)c1,–,19.3 µM (active)

# Target: guinea pig Sigma Receptor, Non-selective Binding, SIGMAR1 (gene 100135589) (UniProt Q60492)
# Test: NVS_OR_gSIGMA_NonSelective: NovaScreen (NVS) Nuclear Receptor Binding Assay for guinea pig Sigma Receptor, Non-selective Binding (AID 2283367)
# Description: NVS_OR_gSIGMA_NonSelective is a biochemical, single-readout assay that uses extracted gene-proteins from Guinea pig brain membranes in a tissue-based cell-free assay. Measurements were taken 1 hour after chemical dosing in a 48-well plate.NVS_OR_gSIGMA_NonSelective is one of one assay component(s) measured or calculated from the NVS_OR_gSIGMA_NonSelective assay. It is designed to make measurements of radioligand binding, a form of binding reporter, as detected with scintillation counting signals by Filter-based radiodetection technology.Data from the assay component NVS_OR_gSIGMA_NonSelective was analyzed into 1 assay endpoint. This assay endpoint, NVS_OR_gSIGMA_NonSelective, was analyzed in the positive analysis fitting direction relative to DMSO as the negative control and baseline of activity. Using a type of binding reporter, loss-of-signal activity can be used to understand changes in the binding as they relate to the gene Sigmar1. Furthermore, this assay endpoint can be referred to as a primary readout, because the performed assay has only produced 1 assay endpoint. To generalize the intended target to other relatable targets, this assay endpoint is annotated to the misc protein intended target family, where the subfamily is chaperone.
# Binding assays used specific radioligands (tritiated, iodinated) with non-radioactive competitive displacement ligands in agonist or antagonist protocols (as indicated) and various reference compounds and inhibitors to titrate specific binding to receptors and transporters. Most enzyme assays (CYPs, kinases, phosphatases, proteases, HDACs) used recombinant protein and specific substrates (fluorescence mostly, some colorimetric and radioactive) and inhibitors, followed by a biochemical separation of substrate and product. All assays for the biochemical HTS were initially run in duplicate at a single concentration (10 uM for CYP450 assays and 25 uM for all others). […] Each assay was run with positive and negative controls, and concurrent controls on every plate. The follow-up (secondary) screen tested active chemical-pairs in concentration series, as well as a few additional assays not tested in the primary screen, some selected negative inactives, and several cases re-run in the concentration series for confirmatory purposes.
# Sequence of guinea pig Sigma Receptor, Non-selective Binding, SIGMAR1 (gene 100135589) (Q60492 whole entry, looked up): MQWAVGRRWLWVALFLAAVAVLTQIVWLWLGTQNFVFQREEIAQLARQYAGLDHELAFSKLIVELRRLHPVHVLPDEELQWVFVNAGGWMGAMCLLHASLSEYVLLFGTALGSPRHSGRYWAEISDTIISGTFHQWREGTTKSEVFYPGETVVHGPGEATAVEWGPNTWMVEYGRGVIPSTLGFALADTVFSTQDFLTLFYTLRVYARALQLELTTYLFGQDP
SMILES,AC50,outcome
C[C@]12CCC(=O)C=C1CC[C@@H]1[C@@H]2CC[C@]2(C)C(=O)CC[C@@H]12,11.3 µM (active),–
CCCN(CCC)N=O,–,inactive
CCC(=O)O[C@H]1CC[C@H]2[C@@H]3CCC4=CC(=O)CC[C@]4(C)[C@H]3CC[C@]12C,–,inactive
Nc1ccc(-c2ccc(N)cc2)cc1,25 µM (active),–

# System: guinea pig Dopamine Transporter (DAT), gene 100714898
# Test: NVS_TR_gDAT: NovaScreen (NVS) Transporter Assay for guinea pig Dopamine Transporter (DAT) (AID 2283369);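 note: active compounds lower bound radioligand signal relative to DMSO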
# Method in brief: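 Guinea pig striatal membranes; radioligand displacement measured by filter-based scintillation counting 2 h after dosing. Initial duplicate screen at 25 uM, then concentration-response up to 50 uM for hits; loss of signal versus DMSO baseline.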
SMILES,outcome,AC50
Cc1cc(O)ccc1Cl,inactive,–
C[C@]12CCC(=O)C=C1CC[C@@H]1[C@@H]2CC[C@]2(C)C(=O)CC[C@@H]12,inactive,–
CCOC(=O)C(O)(c1ccc(Cl)cc1)c1ccc(Cl)cc1,–,14.3 µM (active)
CC(C)(c1ccccc1)c1ccc(O)cc1,–,15.9 µM (active)
COc1ccc(O)c(C(C)(C)C)c1,–,16.6 µM (active)
Nc1ccc(-c2ccc(N)cc2)cc1,–,12.8 µM (active)

# Target: Peroxisome proliferator-activated receptor gamma (Homo sapiens) (UniProt P37231)
# Test: NVS_NR_hPPARg: NovaScreen (NVS) Nuclear Receptor Binding Assay for human Peroxisome Proliferator-activated Receptor gamma (PPARg) (AID 2283370)
# Method in brief: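 Cell-free binding to extracted PPARg protein, read by fluorescence polarization 2 h after dosing; loss of signal relative to DMSO baseline marks displacement. Primary screen in duplicate at 25 uM, actives retested in concentration series.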
# Sequence of Peroxisome proliferator-activated receptor gamma (Homo sapiens) (P37231 whole entry, looked up): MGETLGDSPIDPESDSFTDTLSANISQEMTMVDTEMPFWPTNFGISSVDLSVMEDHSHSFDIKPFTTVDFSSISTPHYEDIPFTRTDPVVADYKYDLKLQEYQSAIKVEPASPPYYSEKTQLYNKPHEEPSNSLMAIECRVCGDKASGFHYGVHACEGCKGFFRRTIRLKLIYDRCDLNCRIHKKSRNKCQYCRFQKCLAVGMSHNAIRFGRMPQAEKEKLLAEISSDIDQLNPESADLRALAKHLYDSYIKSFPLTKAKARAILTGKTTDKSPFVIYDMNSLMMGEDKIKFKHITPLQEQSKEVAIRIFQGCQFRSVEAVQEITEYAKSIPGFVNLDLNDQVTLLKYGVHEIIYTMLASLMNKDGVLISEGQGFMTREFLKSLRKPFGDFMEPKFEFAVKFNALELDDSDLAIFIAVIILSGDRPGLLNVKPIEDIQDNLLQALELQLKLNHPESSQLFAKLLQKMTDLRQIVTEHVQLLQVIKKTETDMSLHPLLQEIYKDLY
SMILES,outcome,AC50
CCC(C)c1cc([N+](=O)[O-])cc([N+](=O)[O-])c1O (centres undefined),inactive,–
CCCCCCCCCc1ccc(O)cc1,inactive,–
NS(=O)(=O)C(F)(F)C(F)(F)C(F)(F)C(F)(F)C(F)(F)C(F)(F)C(F)(F)C(F)(F)F,inactive,–
O=C(O)C(F)(F)C(F)(F)C(F)(F)C(F)(F)C(F)(F)C(F)(F)C(F)(F)C(F)(F)F,inactive,–
Oc1ccc(Cl)cc1Cl,inactive,–
CC(C)(c1ccccc1)c1ccc(O)cc1,inactive,25 µM (active)
COc1ccc(O)c(C(C)(C)C)c1,inactive,–
CCCCCCCCOC(=O)c1ccccc1C(=O)OCCCCCCCC,inactive,–
CCC(=O)O[C@H]1CC[C@H]2[C@@H]3CCC4=CC(=O)CC[C@]4(C)[C@H]3CC[C@]12C,inactive,–
CC(C)C(=O)OCC(C)(C)C(OC(=O)C(C)C)C(C)C (centres undefined),inactive,–
Nc1ccc(-c2ccc(N)cc2)cc1,inactive,–

# Target: human Dopamine Transporter (DAT), SLC6A3 (gene 6531) (UniProt Q01959)
# Test: NVS_TR_hDAT: NovaScreen (NVS) Transporter Assay for human Dopamine Transporter (DAT) (AID 2283374);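 note: activity means loss of bound radioligand signal relative to DMSO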
# Method in brief: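 hDAT membranes + tritiated/iodinated radioligand, competitive displacement; 1 h; filter scintillation readout. Single conc 25 uM (duplicate), then conc-response for actives. DMSO = negative control.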
# Sequence of human Dopamine Transporter (DAT), SLC6A3 (gene 6531) (Q01959 whole entry, looked up): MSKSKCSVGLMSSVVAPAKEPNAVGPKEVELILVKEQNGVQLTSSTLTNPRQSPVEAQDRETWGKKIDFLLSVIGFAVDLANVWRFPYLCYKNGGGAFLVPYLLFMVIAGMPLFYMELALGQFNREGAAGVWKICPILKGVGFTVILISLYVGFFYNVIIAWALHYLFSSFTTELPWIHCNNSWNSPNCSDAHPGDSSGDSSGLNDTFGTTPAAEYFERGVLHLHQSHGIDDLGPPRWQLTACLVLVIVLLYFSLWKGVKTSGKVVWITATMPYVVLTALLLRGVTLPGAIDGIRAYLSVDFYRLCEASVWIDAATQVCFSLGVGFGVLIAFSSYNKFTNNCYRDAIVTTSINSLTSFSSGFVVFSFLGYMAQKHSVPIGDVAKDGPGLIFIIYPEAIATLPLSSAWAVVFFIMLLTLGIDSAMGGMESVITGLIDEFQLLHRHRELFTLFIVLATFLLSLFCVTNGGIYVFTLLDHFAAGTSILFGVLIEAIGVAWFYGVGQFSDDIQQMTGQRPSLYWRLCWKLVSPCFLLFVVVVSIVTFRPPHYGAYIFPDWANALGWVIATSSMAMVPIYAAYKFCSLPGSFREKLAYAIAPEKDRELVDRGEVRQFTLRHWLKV
SMILES,AC50,outcome
CCOC(=O)C(O)(c1ccc(Cl)cc1)c1ccc(Cl)cc1,3.45 µM (active),–
CC(C)(c1ccccc1)c1ccc(O)cc1,5.98 µM (active),–
COc1ccc(O)c(C(C)(C)C)c1,8.78 µM (active),–
Nc1ccc(-c2ccc(N)cc2)cc1,–,inactive
